From PubChem BioAssay AID504690 (Sanford-Burnham Center for Chemical Genomics, 2011) come the findings set out here.

About 2,700 (0.77%) of roughly 350,000 compounds were called active. Shown is part of a subset that was picked to be rich in actives. A number with no mark means an inactive call.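 The calls were made as follows: active = inhibition reaching at least a set limit at 20 µM in the primary screen (cut at about 59% in these data); inactive = the rest.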

The test relates to glucose-6-phosphate dehydrogenase-6-phosphogluconolactonase (Plasmodium falciparum 3D7). The experiment in a line: inhibition of malaria parasite G6PD (PfGluPho) – biochemical, fluorescence intensity, uHTS, primary screen (AID 504690).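 Also: 0% = DMSO wells with substrate and 100% = DMSO wells lacking glucose-6-phosphate.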 The conditions noted are these: PfGluPho enzyme, NADPH resazurin-diaphorase fluorescence; at 20 µM; stronger effect = higher value.
`O=c1[nH]nc(Cc2ccccn2)c2ccccc12`: the inhibition is 1.12%.
The same measure for `CCOC(OCC)c1ccc(/C=C\c2nccc(N)n2)cc1`: 5.93%.
To `O=C(O)C1CCN(c2ccc([N+](=O)[O-])cc2[N+](=O)[O-])CC1` belongs -6.12%; to `CCc1c(C)sc(NC(=O)c2cccs2)c1C(N)=O`, 71% (active); to `COC(C[C@@H](O)C[C@@H](O)[C@H](C)OCc1ccccc1)OC`, 10.8%.
The same measure for `O=C(O)C1CCN(C(=O)OCc2ccccc2)CC1`: -0.22%; for `O/N=C(\c1ccc2c(c1)OCCO2)C1CCCCC1`: -2.41%.
Take `Nc1ccc2nc3c(=O)[nH]c(=S)[nH]c3nc2c1`: the inhibition is 83.3% (active).
Consider `c1ccc(-c2cn3c(n2)CCc2ccc4cccnc4c2-3)cc1`, for which the inhibition was 107% (active).
To `CC(C)(C)c1ccc(C(=O)N2CCN(CCNC(=O)C(=O)Nc3ccc(F)cc3)CC2)cc1` belongs 0.45%; to `COc1ccccc1N1CCN(c2nc(C)cc(=O)[nH]2)CC1`, 15.1%.
The same measure for `Cc1ccc2nc(-c3ccc(Br)cc3)cn2c1`: 91.8% (active).
To `CNC(=O)c1sc(Nc2ccc(OCc3ccccc3)cc2)nc1C` belongs 19.4%; to `O=C(COC(=O)c1ccc([N+](=O)[O-])o1)NC12CC3CC(CC(C3)C1)C2`, 23.2%.
Turning to `CCOc1c2ccc(C(=O)NC3CCCc4ccccc43)cc2nn1CC` (stereo not drawn), the inhibition was 0.09%.
The same measure for `CCc1cc(C(N)=O)c(NC(=O)c2ccc(OC)cc2)s1`: 63.8% (active); for `CN(Cc1nc(-c2cnccn2)no1)Cc1n[nH]c2c1CCCCC2`: -10.5%.
To `CC(C)Oc1ccc(C(=O)NC(C)(C)CO)cc1` belongs -5.29%.
To `CC1CCCN(C(=O)Cn2c(=O)oc3cc(S(=O)(=O)N4CCCCC4C)ccc32)C1` (stereo not drawn) belongs -4.91%; to `COc1ccc(NC(=O)COC(=O)C2COc3ccccc3O2)cc1` (stereo not drawn), -2.2%.
`CC(Oc1cccc(Cl)c1)C(=O)Nc1ccc(S(=O)(=O)Nc2ncccn2)cc1` (stereo not drawn): the inhibition was -6.55%.
The same measure for `O=C(CCN1C(=O)COc2ccccc21)NCCCN1CCN(c2ccc(F)cc2)CC1`: -3.8%; for `O=C(c1[nH]ncc1-c1ccc(Cl)cc1)C1CO1` (stereo not drawn): 2.19%.
To `N/C(=N\OC(=O)CCn1cccc(C(F)(F)F)c1=O)c1ccc(OC(F)(F)F)cc1` belongs -3.22%; to `COC(=O)c1ccc(N2CCOCC2)c(NC(=O)c2ccc3c(c2)OCCO3)c1`, 9.1%; to `N/C(=N\OS(=O)(=O)c1cccc([N+](=O)[O-])c1)c1ccncc1`, -9.59%.
For the compound `CCOC(=O)C(NC(C)=O)C(=O)Nc1ccc(OC)cc1` (stereo not drawn), the inhibition is -2.17%.
The same measure for `O=C(CN1CCN(c2ccc(O)cc2)CC1)Nc1ccc(-c2ccccc2)cc1`: 69% (active).
